{"source": "PubChem BioAssay AID1259336", "about": "(Sattelle Laboratory, UCL Respiratory, Division of Medicine, …, 2017)", "note": "Values without a mark were called inactive. Calls of active or inactive are those of the source. Rule as the data show it: active = log2 fold change growth below about -1.8; inactive = the rest.", "data": [{"assay": "anthelmintic activity against nematode growth – whole organism, log2 fold change (AID 1259336);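 also: growth scored by imaging after five days at 20 °C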", "details": "C. elegans growth, anthelmintic screen; stronger effect = lower value", "values": [{"smiles": "COc1ccccc1[C@H](C)NCC(=O)Nc1cc(C(F)(F)F)ccc1Cl", "log2 fold change growth": 0.142}, {"smiles": "CC(C)N=c1cc2n(-c3ccc(Cl)cc3)c3ccccc3nc-2cc1Nc1ccc(Cl)cc1", "log2 fold change growth": 0.0581}, {"smiles": "O=C(NCc1cc(Cl)cc(Cl)c1)c1c(C(F)(F)F)nc2ccccn12", "log2 fold change growth": -0.11}, {"smiles": "CC(C)[C@H](Oc1cccc2ccccc12)C(=O)O", "log2 fold change growth": 0.534}, {"smiles": "Cc1cc(C)c2cc(C(=O)NC3CCCCCCC3)[nH]c2c1", "log2 fold change growth": -0.0221}, {"smiles": "CCc1nc2ccccc2n1C[C@H](O)COc1cc(C)ccc1Cl", "log2 fold change growth": 0.0644}, {"smiles": "COc1nc2ccc(Br)cc2cc1[C@@H](c1ccccc1)[C@@](O)(CCN(C)C)c1cccc2ccccc12", "log2 fold change growth": 0.248}, {"smiles": "COc1cccc(OCC(=O)c2ccc(Br)cc2)c1", "log2 fold change growth": -0.945}, {"smiles": "c1cncc(NCc2ccc(-c3cc4ccncc4cc3OC3CCNCC3)s2)c1", "log2 fold change growth": 0.376}, {"smiles": "CCN(CC)S(=O)(=O)c1ccc(C(=O)Nc2cc(C)nn2-c2nc(C)c(C)c(=O)[nH]2)cc1", "log2 fold change growth": 0.269}, {"smiles": "CCCCCCCCCCCCCCCCOP(=O)([O-])OCC[N+](C)(C)C", "log2 fold change growth": 0.528}, {"smiles": "Cc1ccccc1C(=O)N1NC(=Nc2ccccc2)SC1(C)C", "log2 fold change growth": -0.306}, {"smiles": "O=C1[C@@H](Oc2ccccc2)[C@@H](c2ccc(Cl)cc2)N1CCn1cnc2c(NCc3ccccc3)ncnc21", "log2 fold change growth": -0.167}, {"smiles": "CN1CCCN([C@@H](c2ccccc2)c2ccc(Cl)cc2)CC1", "log2 fold change growth": 0.517}, {"smiles": "CN1CCN(c2nccc3[nH]c(-c4ccc(F)c(F)c4)nc23)CC1", "log2 fold change growth": -0.373}, {"smiles": "COc1cccc(NC(=O)c2c(NC(=O)c3cccnc3)sc3c2CCC3)c1", "log2 fold change growth": -1.12}, {"smiles": "CC(C)(C)OC(=O)N1CCN(c2nccc(-c3ccc(-c4ccc(Cl)cc4)s3)n2)CC1", "log2 fold change growth": 0.151}, {"smiles": "Brc1cncc(-c2cc(NCCCn3ccnc3)nc(-c3ccccc3)n2)c1", "log2 fold change growth": -1.17}, {"smiles": "Clc1cccc([C@H](c2ccc(CN3CCNCC3)cc2)n2ccnc2)c1", "log2 fold change growth": -0.356}, {"smiles": "O=C([C@@H](c1ccc(Cl)cc1)c1cccnc1)N1CCN(c2ccc(C(F)(F)F)cc2)CC1", "log2 fold change growth": -0.994}, {"smiles": "Nc1ncc(-c2ccc(C(F)(F)F)nc2)cc1-c1ccc(C(F)(F)F)nc1", "log2 fold change growth": 0.0312}, {"smiles": "O=C(Nc1ccc2c(c1)B(O)OC2)c1ccccc1C(F)(F)F", "log2 fold change growth": "-8.94 (active)"}, {"smiles": "O=C(NCCc1ccccc1)c1cc(-c2cccnc2)cnc1NCC1CC1", "log2 fold change growth": -0.19}, {"smiles": "Cc1cc(C(=O)Nc2ccc(-c3ccccc3)cc2)no1", "log2 fold change growth": "-3.09 (active)"}, {"smiles": "C[C@H]1c2cccc(O)c2C(O)=C2C(=O)[C@]3(O)C(O)=C(C(N)=O)C(=O)[C@@H](N(C)C)[C@@H]3[C@@H](O)[C@@H]21", "log2 fold change growth": 0.805}, {"smiles": "NCC(=O)N1CCn2c(nc(-c3ccccc3)c2Nc2ccc3c(c2)OCO3)C1", "log2 fold change growth": 0.0553}, {"smiles": "COc1ccc(Oc2ccc([C@@H](C)N(C)c3ncc4c(N)nc(N)nc4n3)cc2)cc1", "log2 fold change growth": 0.282}, {"smiles": "O=C(NC1=NCCS1)c1sc2cc(F)ccc2c1Cl", "log2 fold change growth": -0.159}, {"smiles": "CCn1cnc2c(Nc3cc(F)cc(F)c3)nc(C#N)nc21", "log2 fold change growth": -0.053}, {"smiles": "Cc1ccc2nc(C)c(-c3ccn(Cc4ccccc4)n3)n2c1", "log2 fold change growth": 0.192}, {"smiles": "Cc1cc(C)n(-c2ccc(NC(=O)C3CCN(Cc4cnc(C)s4)CC3)cc2)n1", "log2 fold change growth": 0.442}, {"smiles": "Cc1cc(C)nc(-n2nc(C)cc2Nc2ccccc2)n1", "log2 fold change growth": 0.0497}, {"smiles": "COC(=O)C1=C(C)NC(C)=C(C(=O)OC(C)C)[C@H]1c1cccc2nonc12", "log2 fold change growth": "-2.22 (active)"}, {"smiles": "CC(C)(C(=O)Nc1ccc(F)cc1)n1cc(-c2ccccc2F)cn1", "log2 fold change growth": 0.0447}, {"smiles": "O=C(OCc1ccccc1)N1CCC(c2cc(-c3ccncc3)c(-c3ccc(F)cc3)[nH]2)CC1", "log2 fold change growth": -0.374}, {"smiles": "Cc1ccccc1CN1CCC(O)(c2ccc(Cl)c(C(F)(F)F)c2)CC1", "log2 fold change growth": 0.151}, {"smiles": "CCn1ncc2c(NC3CCOCC3)c(CNC(=O)c3ccnn3C)c(C)nc21", "log2 fold change growth": -0.407}, {"smiles": "Cc1ccc2oc(-c3cc(NC(=O)Cc4ccccc4)ccc3Cl)nc2c1", "log2 fold change growth": 0.272}, {"smiles": "COc1ccc(C(=N)N)cc1-c1cn(-c2ccc(C(=N)N)cc2)nn1", "log2 fold change growth": -0.0296}]}]}
